Where “and” joins values, the source holds several entries; their conditions need not be identical. Equal entries are not always repeated. Among all 420,000 compounds or so, about 64,000 (15%) were called active. Not shown: some 27% with an inconclusive outcome. The list is a sample of the results. A number with no mark means an inactive call. The call rests on the fitted dose curve; in most records, active means well fitted inhibition curve with a large enough effect; inconclusive means small, poorly fitted or top-dose-only effect; inactive means flat fitted curve, though single readings scatter.
Experiment: qHTS for Inhibitors of human tyrosyl-DNA phosphodiesterase 1 (TDP1): qHTS in cells in absence of CPT; further: nearly all actives have a fitted effect of over 55% in size
Details: DT40 Tdp1-/- hTDP1 cells, no CPT, ATP luminescence, 48 h; activity change, negative = growth inhibition: at 46.2 µM (top of the series)
Outline: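 Compound effects on proliferation are scored in DT40 Tdp1-/-;hTDP1 cells in the absence of CPT. ATP levels (CellTiter-Glo luminescence) are recorded after a ≥48 hr, 37 °C incubation.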
On the % scale 0 is the no-effect control and ±100 the full control effect; potency means the concentration at half of the fitted maximal effect.

Row | SMILES | activity change, negative = growth inhibition [%] | Potency
1 | Cc1ccc(NC(=O)c2sccc2C)cc1[N+](=O)[O-] | -19.1 | –
2 | Cc1sc2ncnc(N3CCC(C(=O)Nc4nc5ccc(Cl)cc5s4)CC3)c2c1C | – | 7.31 µM (active)
3 | CCN(CC)Cc1c(C(=O)N/N=C/c2cccc(OCc3ccc(F)cc3)c2)nnn1-c1nonc1N | 17.5 | –
4 | COc1cccc(NC(=S)NCCCN2CCOCC2)c1 | -0.715 | –
5 | COC(=O)c1c(C(=O)OC)c(-c2cccc(C)c2)n2c1CS(=O)C2 (centres undefined) | -0.626 | –
6 | COc1ccc(C(C(=O)NCC2CCCO2)N(C(=O)Cn2nnc3ccccc32)c2ccc(NC(C)=O)cc2)cc1OC (centres undefined) | -15.5 | –
7 | Cc1nc2ccccc2c(=O)n1Cc1ccc([N+](=O)[O-])cc1 | -23.4 | –
8 | COC(=O)c1c(C)oc2ccc(N(C(=O)Oc3ccccc3)S(=O)(=O)c3ccccc3)cc12 | – | 11.6 µM (active)
9 | O=C(Cc1cccc2ccccc12)NCCC1=CCCCC1 | – | 29.1 µM (active)
10 | CC1CCCN(S(=O)(=O)c2ccc(-c3ccc(=O)[nH]n3)o2)C1 (centres undefined) | -8.44 | –
11 | O=C(O)C1CCN(C(=O)OCc2ccccc2)CC1 | 0.979 | –
12 | O=S(=O)(N1CCCCC1)N1CCNCC1 | 6.69 | –
13 | Cc1nccn1CCC1CCCCN1C(=O)CCc1nnc(-c2ccsc2)o1 (centres undefined) | -12.9 | –
14 | COC(=O)COc1ccc2oc(=O)cc(C)c2c1 | -6.39 | –
15 | CC(C)(C)C(=O)/C(C#N)=C/c1ccc(O)cc1 | -9.28 | –
16 | C=CCOC(=O)C1=C[C@@H](c2ccc3c(c2)OCO3)C[C@@H](OCCCCO)O1 | -79.5 | –
17 | O=C(O)C1CCC(CNS(=O)(=O)c2ccc(Br)cc2)CC1 (centres undefined) | 18.6 | –
18 | Cn1c(NC(=O)c2ccc3c(c2)OCO3)cc(=O)n(C)c1=O | -6.92 | –
19 | COc1ccc(CCNc2nc3ccc(C)cc3n3cnnc23)cc1OC | – | 16.4 µM (active) and 23.1 µM (active)
20 | CCOC(=O)CSc1nnc(-c2ccc([N+](=O)[O-])cc2)o1 | -10.3 | –
21 | COc1ccc2[nH]c3c(c2c1)CCN1C(=O)C(CC(=O)NCc2cccc(C(F)(F)F)c2)C[C@H](C(=O)N2CCOCC2)[C@@]31C (some centres undefined) | -25.2 | –
22 | Cc1nc2cnc(Nc3ccccc3)nc2n(Cc2ccc(F)cc2)c1=O | -2.88 | –
23 | CC(C)(C)NC(=O)/C(=C/c1cccnc1)NC(=O)c1ccco1 | 2.45 | –
24 | Fc1cccc(Cc2c(-c3cccc(Cl)c3)nc3ccc(Br)cn23)c1 | – | 14.6 µM (active)
25 | Cc1ccc(S(=O)(=O)Nc2nc(C)cc(-n3nc(C)cc3C)n2)cc1 | -1.59 | –
26 | CCCCN1C(=O)/C(=C(/C#N)C(N)=O)c2ccccc21 | -2.74 | –
27 | Cc1cccc(-n2c(C)cc(/C=N\NC(=O)c3cccs3)c2C)c1 | – | 16.4 µM (active)

Row | SMILES | activity change, negative = growth inhibition [%] | Potency
28 | COc1ccc(CNc2ncncc2-c2ccccc2C)c(OC)c1 | -21.4 | –
29 | COc1ccc(OC)c(Cc2nnc(CCC(=O)NC3CCCC3)o2)c1 | 3.2 | –
30 | COc1ccc(CN2CCCC(CNC(=O)c3ccc(F)cc3)C2)cc1OC (centres undefined) | -13.6 | –
31 | COc1cc(/C=N/Nc2nn3cnnc3c3ccccc23)cc(OC)c1OC | – | 16.4 µM (active)
32 | c1cncc(-c2nnc3n2C2(CCCCC2)Cc2ccccc2-3)c1 | -8.67 | –
33 | CCOC(=O)COn1c(=O)c(-c2ccc(OCC)cc2)[n+]([O-])c2ccccc21 | -0.585 | –
34 | COc1ccc(-c2c(C#N)cnc(C)c2C)c(O)c1OC | -27.4 | –
35 | O=C(CCNC(=O)c1ccc([N+](=O)[O-])cc1)NC1CCCCC1 | -20.3 | –
36 | Cc1ccc(Cc2cnc(N)s2)o1 | -4.35 | –
37 | Cc1cccc(CN2CCN(C3CN(Cc4cn(Cc5cc(C)cc(C)c5)nn4)S(=O)(=O)C3)CC2)c1 (centres undefined) | – | 16.4 µM (active)
38 | CC(=O)C1C(c2cccc(Oc3ccccc3)c2)NC(=O)NC1(O)C(F)(F)F (centres undefined) | -25.6 | –
39 | Cc1cccc(-n2ncc(C(=O)N3CCC(C)CC3)c2C2CCN(C(=O)OC(C)(C)C)CC2)c1 | -5.88 | –
40 | Cc1ccc(S(=O)(=O)Nc2nc3ccccc3s2)cc1[N+](=O)[O-] | -10.3 | –
41 | CC(C)(C)C1CCC(OC(=O)CCC(=O)Nc2ccccc2)CC1 (centres undefined) | -2.86 | –
42 | O=C(c1ccc(Cl)c(S(=O)(=O)N2CCCCCC2)c1)N1CCN(c2ccc(O)cc2)CC1 | -47.4 | –
43 | O=C(COc1ccccc1F)OCc1cc(=O)n2nc(C3CCCCC3)sc2n1 | 5.26 | –
44 | COC(=O)CCc1sc(Nc2ccc(Br)cc2)nc1-c1ccc(OC)cc1 | – | 13 µM (active)
45 | COc1ccccc1C(C)NC(=O)Cc1ccsc1 (centres undefined) | -6.78 | –
46 | Fc1ccc(-c2ccc(CNCc3ccccn3)o2)cc1Cl | – | 20.6 µM (active)
47 | O=C(c1ccc2c(c1)N(Cc1ccc(F)cc1)C(=O)c1ccccc1S2(=O)=O)N1CCN(c2ccccn2)CC1 | – | 18.4 µM (active)
48 | CC(=O)Nn1cc2c(=O)n(C)c(=O)n(C)c2c1 | -1.04 | –
49 | CNC(=O)C1CCN(S(=O)(=O)c2c(C)noc2/C=C/c2cccc(C)c2)CC1 | -2.36 | –
50 | CC(C)CCNC(=O)c1cccnc1Sc1ccccc1 | -12.3 | –
51 | COc1ccc(Nc2cc(Cl)ccc2C(=O)O)cn1 | 20.2 | –
52 | Cc1ccc2[nH]c(=O)c(CN(C)S(=O)(=O)c3cccc4nonc34)cc2c1 | 4.78 | –
53 | O=C(CNC1CCCCC1)NCC1(c2ccccc2)CCCC1 | – | 23.1 µM (active)
54 | Cc1ccc(S(=O)(=O)N2CCN(c3ccccc3)CC2)cc1C | 3 | –
